Measurements as given in PubChem BioAssay (NCI).
This is part of a sample that, as a whole, favours compounds with a hit. Of some 83,000 tested, about 20% had one in any assay.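 The test compound was applied at a single concentration to cells in 96-well plates for 48 hours, and percent growth was recorded.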 Unmarked numbers belong to inactive results. Calls of active or inactive are those of the source. How the source made its calls: active means growth percent below 10; inactive means the rest.

test system: LOX IMVI melanoma; assay: NCI-60 one-dose screen, 48 h (100 = growth as untreated, 0 = no growth, -100 = all killed); settings: 10 µM unless noted

| SMILES | growth |
| --- | --- |
| CCCCC(=O)Nc1nc2ccc(SCCC)cc2s1 | 43.2% |
| CC(C)(C)C(=O)/C=c1/[nH]c(=O)/c(=C/c2ccccc2O)s1 | 40% |
| CC[C@@]1(O)C(=O)OCc2c1cc1n(c2=O)Cc2c-1nc1ccccc1c2/C=N/OC(C)(C)C | -58.5% (active) |
| COc1ccc(OC)c(NCC(=O)n2nc(/C=C\c3ccc(O)c(OC)c3)cc2/C=C\c2ccc(O)c(OC)c2)c1 | 9.71% (active) |
| O=C1OC(=O)C2C3CC(c4ccccc43)C12 (stereo not drawn) | 103% |
| COc1ccc2c(c1)OC(N)=C(C#N)C2c1ccc(F)cc1 (stereo not drawn) | 39.1% |
| S=C=NP1(N=C=S)=NP(N=C=S)(N=C=S)=NP(N=C=S)(N=C=S)=NP(N=C=S)(N=C=S)=N1 (stereo not drawn) | 97.8% |
| COc1cc(-c2nc(N)n(CC(=O)Nc3ccc(/C(C)=N\O)cc3)n2)cc(OC)c1OC | 99.6% |
| COc1cc2ncnc(Oc3ccc(NC(=O)Nc4ccc(CN5CCOCC5)c(C(F)(F)F)c4)c4ccccc34)c2cc1OC | 21.5% |
| COc1ccc(-c2c(C#N)cnc(N)c2-c2nc3cc(C)c(C)cc3[nH]2)cc1 | 59.6% |
| c1ccc(CNCCN(CCNCc2ccccn2)Cc2ccc3ccccc3c2)nc1 | 0.713% (active) |
| C=C1C(=O)O[C@H]2[C@H]1CC/C(C(=O)Nc1ccc(OC)c(C(N)=O)c1O)=C\CC[C@@]1(C)O[C@@H]21 | 77.1% |
| Cc1ccc2oc(=O)cc(C3C(C#N)=C(N)Oc4c3ccc3ccccc43)c2c1 (stereo not drawn) | 75.4% |
